Holding throughout (design): scale not given: direction of the effect not stated beside the values
For experiment [1], the target named is Protein translocase subunit SecA (Escherichia coli (strain K12)) (UniProt P10408). The experiment can be described thus: Assay to Identify E. coli SecA ATPase Inhibitors. It counts as functional. The settings on record: 30 µM.
Experiment [2] concerns the target T1, Ubiquitin-activating enzyme e1, putative (Leishmania donovani (strain BPK282A1)) (UniProt E9BSI1).
T1 sequence (whole entry): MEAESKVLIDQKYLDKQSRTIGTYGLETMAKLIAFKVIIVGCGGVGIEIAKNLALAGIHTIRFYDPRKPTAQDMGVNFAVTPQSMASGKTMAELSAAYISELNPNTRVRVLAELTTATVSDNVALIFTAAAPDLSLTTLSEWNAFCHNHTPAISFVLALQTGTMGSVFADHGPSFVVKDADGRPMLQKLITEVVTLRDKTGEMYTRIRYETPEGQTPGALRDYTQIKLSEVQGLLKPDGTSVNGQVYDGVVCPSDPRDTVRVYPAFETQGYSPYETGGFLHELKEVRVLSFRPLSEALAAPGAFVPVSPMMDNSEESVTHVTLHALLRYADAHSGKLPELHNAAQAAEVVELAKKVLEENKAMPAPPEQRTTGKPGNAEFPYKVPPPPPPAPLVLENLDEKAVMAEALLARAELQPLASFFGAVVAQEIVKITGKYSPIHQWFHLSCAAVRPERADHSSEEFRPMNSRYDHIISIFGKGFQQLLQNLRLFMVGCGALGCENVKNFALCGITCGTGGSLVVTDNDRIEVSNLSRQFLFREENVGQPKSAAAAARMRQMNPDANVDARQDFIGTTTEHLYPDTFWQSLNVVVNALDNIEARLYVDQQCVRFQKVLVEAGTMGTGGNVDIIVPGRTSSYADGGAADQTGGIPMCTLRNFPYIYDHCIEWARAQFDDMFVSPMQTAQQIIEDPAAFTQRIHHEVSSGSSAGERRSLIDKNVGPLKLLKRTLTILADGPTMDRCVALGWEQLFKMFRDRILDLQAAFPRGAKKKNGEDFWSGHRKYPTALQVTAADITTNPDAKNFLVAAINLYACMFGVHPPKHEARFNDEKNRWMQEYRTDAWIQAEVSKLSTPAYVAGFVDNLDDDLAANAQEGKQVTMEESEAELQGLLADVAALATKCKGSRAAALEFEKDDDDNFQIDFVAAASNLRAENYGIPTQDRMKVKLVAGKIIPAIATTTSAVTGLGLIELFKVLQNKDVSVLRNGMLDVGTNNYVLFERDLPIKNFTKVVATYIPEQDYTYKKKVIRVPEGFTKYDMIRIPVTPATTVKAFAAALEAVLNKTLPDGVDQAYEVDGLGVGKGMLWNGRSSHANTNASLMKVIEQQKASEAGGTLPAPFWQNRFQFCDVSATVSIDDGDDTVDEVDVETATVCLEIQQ
The experiment can be described thus: Leishmania donovani Ubiquitin Activating Enzyme (LdE1). The experiment is classed as functional. The settings on record: 30 µM.

The target of experiment [3] is AMP-activated protein kinase, AMPK (Homo sapiens) (UniProt P54646+O43741+P54619+Q9UGJ0+Q9Y478+Q13131+Q9UGI9). The experiment can be described thus: AMP-dependent Kinase enzyme assay. An in vitro enzyme assay that detects ADP turnover that is directly proportional to AMPK activity. This uses naive AMPK that is activated during the assay with MK-8722. The settings on record: 30 µM. It counts as functional.

For experiment [4], the target named is Sialic acid-binding Ig-like lectin 9 (Homo sapiens) (UniProt Q9Y336). The experiment can be described thus: Hs-Siglec9 ALPHAscreen SOP 20170721. The settings on record: 10 µM. A general note: Alpha assays give light when donor and acceptor beads are brought close together.
Sialic acid-binding Ig-like lectin 9 (Homo sapiens), sequence (Q9Y336 whole entry): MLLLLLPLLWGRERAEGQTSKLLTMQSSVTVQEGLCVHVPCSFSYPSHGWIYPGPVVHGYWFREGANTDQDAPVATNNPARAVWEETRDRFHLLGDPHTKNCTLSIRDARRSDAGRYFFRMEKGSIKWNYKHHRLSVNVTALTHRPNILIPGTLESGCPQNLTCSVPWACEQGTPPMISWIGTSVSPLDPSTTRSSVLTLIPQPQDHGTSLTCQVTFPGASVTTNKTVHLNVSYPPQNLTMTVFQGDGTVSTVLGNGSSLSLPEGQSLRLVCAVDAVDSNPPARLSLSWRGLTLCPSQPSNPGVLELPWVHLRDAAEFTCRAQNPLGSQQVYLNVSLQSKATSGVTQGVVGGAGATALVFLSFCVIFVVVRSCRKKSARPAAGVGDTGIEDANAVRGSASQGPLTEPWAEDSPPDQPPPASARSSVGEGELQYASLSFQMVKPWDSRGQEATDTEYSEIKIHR
For the next experiment, the system named is Trypanosoma cruzi. The experiment can be described thus: Trypanosoma cruzi phosphomannomutase and mannose-1-phosphate guanylyltransferase assay. The settings on record: 10 µM. The experiment is classed as functional.
The target in experiment [5] is T2, Arginase-2, mitochondrial (Homo sapiens) (UniProt P78540).
T2 sequence (whole entry): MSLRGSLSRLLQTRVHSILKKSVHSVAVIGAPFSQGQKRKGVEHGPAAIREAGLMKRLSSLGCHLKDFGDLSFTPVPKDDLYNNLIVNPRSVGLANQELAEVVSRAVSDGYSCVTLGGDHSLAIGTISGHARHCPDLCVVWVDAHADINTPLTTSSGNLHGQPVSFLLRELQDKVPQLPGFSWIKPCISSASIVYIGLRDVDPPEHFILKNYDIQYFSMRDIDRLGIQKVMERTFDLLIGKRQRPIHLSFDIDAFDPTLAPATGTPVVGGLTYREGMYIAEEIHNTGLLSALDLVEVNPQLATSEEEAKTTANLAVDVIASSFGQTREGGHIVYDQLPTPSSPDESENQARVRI
The experiment can be described thus: in vitro enzyme assay to detect the production of urea directly proportional to the activity of Arginase II. Also: in the data most compounds retested in dose-response had high values. It counts as functional. The settings on record: 33.3 µM.

The target in experiment [6] is T3, Proteasome subunit beta (Trypanosoma cruzi) (UniProt O96673).
T3 sequence (whole entry): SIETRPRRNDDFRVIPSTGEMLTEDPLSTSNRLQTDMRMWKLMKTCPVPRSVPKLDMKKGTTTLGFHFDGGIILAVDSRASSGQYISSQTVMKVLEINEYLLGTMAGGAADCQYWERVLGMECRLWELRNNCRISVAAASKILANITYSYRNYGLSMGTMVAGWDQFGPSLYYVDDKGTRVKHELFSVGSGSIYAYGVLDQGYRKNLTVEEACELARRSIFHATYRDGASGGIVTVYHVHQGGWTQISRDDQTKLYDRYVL
The experiment can be described thus: Trypanosoma cruzi proteasome chymotrypsin-like activity (TcProtChymo) assay. Also: in the data most compounds retested in dose-response had high values. The settings on record: 9.37 µM. It counts as functional.

For another experiment, the species on record is Homo sapiens. The experiment can be described thus: To identify inhibition of the IFN signalling (Jak-Stat) pathway via expression of an eGFP reporter gene under the control of an IFN-stimulated response element (ISRE) containing MxA promoter. The experiment is classed as functional. The settings on record: 30 µM. (In general: Reporter assays use an easily measured gene product as a stand-in for the process of interest.)

Experiment [7] addresses T4, Tyrosyl-tRNA synthetase, putative (Trypanosoma cruzi (strain CL Brener)) (UniProt Q4DSP6).
T4 sequence (whole entry): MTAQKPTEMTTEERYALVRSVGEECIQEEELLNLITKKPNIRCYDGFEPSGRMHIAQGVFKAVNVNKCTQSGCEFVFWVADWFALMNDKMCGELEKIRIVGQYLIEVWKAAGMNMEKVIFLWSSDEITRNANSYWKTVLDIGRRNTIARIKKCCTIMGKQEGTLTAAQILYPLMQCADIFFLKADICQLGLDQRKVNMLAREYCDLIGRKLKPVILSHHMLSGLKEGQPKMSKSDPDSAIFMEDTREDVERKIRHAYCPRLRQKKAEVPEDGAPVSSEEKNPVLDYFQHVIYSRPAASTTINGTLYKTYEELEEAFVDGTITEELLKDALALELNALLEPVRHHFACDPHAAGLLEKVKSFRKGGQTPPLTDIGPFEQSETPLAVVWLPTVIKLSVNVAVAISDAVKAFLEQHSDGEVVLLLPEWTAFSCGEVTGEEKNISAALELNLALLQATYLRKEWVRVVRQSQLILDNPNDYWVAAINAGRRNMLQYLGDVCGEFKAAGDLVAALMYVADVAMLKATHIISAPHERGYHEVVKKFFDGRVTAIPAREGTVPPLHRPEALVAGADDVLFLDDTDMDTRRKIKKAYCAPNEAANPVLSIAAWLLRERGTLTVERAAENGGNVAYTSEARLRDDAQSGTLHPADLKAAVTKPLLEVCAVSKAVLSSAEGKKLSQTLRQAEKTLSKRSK
The experiment can be described thus: Trypanosoma cruzi tyrosyl tRNA synthetase (TcYRS) _High Tyrosine SOP. Also: in the data most compounds retested in dose-response had high values. The settings on record: 30 µM. The experiment is classed as functional.

Experiment [8] deals with T4, Tyrosyl-tRNA synthetase, putative (Trypanosoma cruzi (strain CL Brener)). The experiment can be described thus: Trypanosoma cruzi tyrosyl tRNA synthetase (TcYRS) SOP. The experiment is classed as functional. The settings on record: 30 µM.
The target of experiment [9] is Chromo domain-containing protein 1 (Saccharomyces cerevisiae (strain ATCC 204508 / S288c) (Baker's yeast)) (UniProt P32657). The experiment can be described thus: ScCHD-1 Enzyme Inhibition Assay. Also: in the data most compounds retested in dose-response had high values. The experiment is classed as functional. The settings on record: 30 µM.
Chromo domain-containing protein 1 (Saccharomyces cerevisiae (strain ATCC 204508 / S288c) (Baker's yeast)), sequence (P32657 whole entry, the tested form may be a part): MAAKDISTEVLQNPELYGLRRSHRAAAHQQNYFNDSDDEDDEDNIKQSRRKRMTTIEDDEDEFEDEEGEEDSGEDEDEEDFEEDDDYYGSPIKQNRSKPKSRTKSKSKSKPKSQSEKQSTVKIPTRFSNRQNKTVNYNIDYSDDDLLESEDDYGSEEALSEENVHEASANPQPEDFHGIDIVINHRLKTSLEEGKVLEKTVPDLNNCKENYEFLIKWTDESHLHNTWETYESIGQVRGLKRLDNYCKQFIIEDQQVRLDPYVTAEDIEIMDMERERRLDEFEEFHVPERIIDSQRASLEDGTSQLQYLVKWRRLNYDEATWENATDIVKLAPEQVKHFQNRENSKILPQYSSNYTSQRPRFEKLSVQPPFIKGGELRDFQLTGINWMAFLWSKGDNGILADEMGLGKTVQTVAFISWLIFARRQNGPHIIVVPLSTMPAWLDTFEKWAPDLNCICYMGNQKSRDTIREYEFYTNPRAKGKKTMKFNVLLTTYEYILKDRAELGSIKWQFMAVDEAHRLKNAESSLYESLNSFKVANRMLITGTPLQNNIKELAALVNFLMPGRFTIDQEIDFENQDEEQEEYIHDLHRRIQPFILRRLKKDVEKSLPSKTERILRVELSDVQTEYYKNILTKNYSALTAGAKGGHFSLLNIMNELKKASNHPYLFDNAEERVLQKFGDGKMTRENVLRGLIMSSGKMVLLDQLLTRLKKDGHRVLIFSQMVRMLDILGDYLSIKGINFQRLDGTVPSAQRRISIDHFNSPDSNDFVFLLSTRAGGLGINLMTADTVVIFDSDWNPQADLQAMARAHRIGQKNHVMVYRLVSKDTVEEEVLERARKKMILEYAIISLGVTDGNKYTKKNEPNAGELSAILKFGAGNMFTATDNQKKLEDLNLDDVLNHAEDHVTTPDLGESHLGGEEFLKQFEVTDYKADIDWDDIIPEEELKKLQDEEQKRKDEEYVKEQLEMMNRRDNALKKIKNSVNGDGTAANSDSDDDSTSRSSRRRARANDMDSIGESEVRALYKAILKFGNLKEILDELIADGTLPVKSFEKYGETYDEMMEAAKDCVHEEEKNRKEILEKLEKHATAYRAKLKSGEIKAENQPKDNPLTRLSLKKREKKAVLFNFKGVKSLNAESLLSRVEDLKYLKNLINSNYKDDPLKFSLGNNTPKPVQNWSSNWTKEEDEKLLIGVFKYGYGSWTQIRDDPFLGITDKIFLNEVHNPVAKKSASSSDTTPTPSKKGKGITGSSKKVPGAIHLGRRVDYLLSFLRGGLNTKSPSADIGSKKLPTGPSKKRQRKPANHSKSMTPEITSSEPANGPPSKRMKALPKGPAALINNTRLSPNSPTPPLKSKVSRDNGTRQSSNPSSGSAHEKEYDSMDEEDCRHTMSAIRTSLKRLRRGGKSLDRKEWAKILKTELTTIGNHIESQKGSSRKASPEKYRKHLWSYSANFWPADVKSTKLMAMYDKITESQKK

For some of these results: Measured potencies and affinities stand elsewhere.

Protein translocase subunit SecA (Escherichia coli (strain K12)), sequence (P10408 whole entry): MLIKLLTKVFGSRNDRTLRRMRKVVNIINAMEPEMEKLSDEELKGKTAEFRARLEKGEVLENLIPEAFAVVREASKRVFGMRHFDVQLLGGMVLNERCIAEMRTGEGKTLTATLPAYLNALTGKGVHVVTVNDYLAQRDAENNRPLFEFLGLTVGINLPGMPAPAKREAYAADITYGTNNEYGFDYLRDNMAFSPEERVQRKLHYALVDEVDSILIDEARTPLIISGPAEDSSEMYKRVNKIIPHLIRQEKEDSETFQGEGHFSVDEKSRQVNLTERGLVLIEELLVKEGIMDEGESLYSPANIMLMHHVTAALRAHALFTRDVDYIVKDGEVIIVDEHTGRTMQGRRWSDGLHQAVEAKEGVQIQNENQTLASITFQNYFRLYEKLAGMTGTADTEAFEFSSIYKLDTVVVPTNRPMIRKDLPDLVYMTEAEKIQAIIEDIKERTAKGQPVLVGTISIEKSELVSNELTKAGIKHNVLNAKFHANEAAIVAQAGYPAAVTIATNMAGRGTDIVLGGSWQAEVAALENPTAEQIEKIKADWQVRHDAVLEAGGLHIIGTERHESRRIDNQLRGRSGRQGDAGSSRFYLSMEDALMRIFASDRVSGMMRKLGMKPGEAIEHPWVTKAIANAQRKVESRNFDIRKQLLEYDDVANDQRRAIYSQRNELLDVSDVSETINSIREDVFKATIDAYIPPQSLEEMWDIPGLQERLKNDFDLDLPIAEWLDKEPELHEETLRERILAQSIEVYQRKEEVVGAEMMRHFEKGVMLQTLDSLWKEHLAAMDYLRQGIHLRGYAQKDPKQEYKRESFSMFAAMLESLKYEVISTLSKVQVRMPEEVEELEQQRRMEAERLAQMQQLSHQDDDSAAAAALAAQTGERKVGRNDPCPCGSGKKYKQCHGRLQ

Regarding `Cc1occc1C(=O)N1CCC2(CCN(Cc3nccs3)C2)CC1`, the Percent Effect is -3.24% in experiment [1]; 2.6% in experiment [2]; 0.489% in experiment [3]; 3.8% in experiment [4]; 3.83% in the experiment with Trypanosoma cruzi; -8.28% in [5]. Moreover, the Percent Effect in experiment [6] was -1.66%; in the experiment listed under Homo sapiens, -23.6%; in experiment [7], 0%; in experiment [8], -3.7%; in experiment [9] it was 6.12%.

Regarding `CC1=N[C@@]2(CC[C@@H]3CN(Cc4ccccc4F)C[C@@H]32)C(=O)N1CC1CC1`, the Percent Effect in experiment [1] is -5%; in experiment [2], 0%; in experiment [3] it was 5.98%; in experiment [4], -2.03%; in the experiment on Trypanosoma cruzi, -0.195%; in experiment [5], -2.5%. Further, the Percent Effect in [6] is 2.96%; in the experiment listed under Homo sapiens it was 11.1%; in [7], 4.95%; in experiment [8] it was 3.66%; in experiment [9], 1.49%.

Consider `Cn1cc(C(=O)CC2CCCN2C(=O)c2n[nH]c3ccccc23)cn1` (stereo unspecified), for which the Percent Effect in experiment [1] is -2.35%; in experiment [2] it was 1.27%; in experiment [3], 3.62%; in experiment [4] it was 0.382%; with Trypanosoma cruzi, 2.56%; in experiment [5], 1.94%. Also, the Percent Effect in [6] is 7.03%; in the experiment filed under Homo sapiens, -8.13%; in experiment [7], 7.29%; in experiment [8], 2.53%; in experiment [9], -9.86%.

Regarding `Cn1ccnc1SCc1nc(C(C)(C)NC(=O)OC(C)(C)C)no1`, the Percent Effect in [1] was -5.41%; in experiment [2] it was 18.7%; in [3], -1.15%; in experiment [4], 21.2%; in the experiment with Trypanosoma cruzi, 5.94%; in experiment [5] it was 2.08%. The Percent Effect was 10.6% in experiment [6]; 21.2% in the experiment filed under Homo sapiens; 6.01% in experiment [7]; 16.1% in [8]; -9.46% in experiment [9].

With `Cc1ccc(OCC(=O)NCC(C)C)nc1`, the Percent Effect in [1] was -6.24%; in experiment [2] it was 13.7%; in experiment [3] it was -6.5%; in experiment [4], 6.61%; in the experiment on Trypanosoma cruzi, 6.94%; in experiment [5], 1.2%. The Percent Effect was 4.37% in experiment [6]; 1.54% in the experiment filed under Homo sapiens; 8.33% in experiment [7]; 11.1% in [8]; -8.95% in [9].

On to `CC(O)CN1CCN(Cc2csc(-c3ncccn3)n2)CC1` (stereo unspecified), for which the Percent Effect in experiment [1] was 1.21%; in experiment [2], 7.89%; in experiment [3], -3.51%; in experiment [4], -8.16%; in the experiment on Trypanosoma cruzi it was -3.02%; in experiment [5], 3.55%. For the same molecule, the Percent Effect in experiment [6] is 24.6%; in the experiment listed under Homo sapiens, 16.8%; in experiment [7], 5.32%; in experiment [8], 15.6%; in experiment [9], -4.73%.

Regarding `NC(=O)C1CN(Cc2c[nH]cn2)CCN(C2CCOCC2)C1` (stereo unspecified), the Percent Effect in [1] was 1.35%; in [2], 4.05%; in experiment [3], 5.54%; in experiment [4], 9.65%; with Trypanosoma cruzi, -7.12%; in [5], 18.8%. For the same molecule, the Percent Effect is 7.02% in [6]; 19.2% in the experiment listed under Homo sapiens; 12.9% in experiment [7]; 19.5% in experiment [8]; -6.44% in [9].

As to `c1cc2nc(C3CCN(CC4CC4)CC3)nn2cc1N1CCCC1`, the Percent Effect was -0.605% in [1]; 11% in [2]; -111% in [3]; 9.79% in [4]; 0.595% in the experiment with Trypanosoma cruzi; 0.399% in [5]. Further, the Percent Effect in experiment [6] was 11.4%; in the experiment listed under Homo sapiens, 7.29%; in experiment [7] it was 13.5%; in [8], -1.24%; in experiment [9], -6.62%.

With `COCC(c1cccc(C(F)(F)F)c1)N(C)C(=O)c1cc(C)n[nH]1` (stereo unspecified), the Percent Effect in experiment [1] is 0.248%; in [2], 18.4%; in experiment [3], -1.4%; in [4], -4.5%; in the experiment with Trypanosoma cruzi it was -3.01%; in [5], 2.68%. Moreover, the Percent Effect in experiment [6] was 9.02%; in the experiment filed under Homo sapiens it was 0.723%; in experiment [7], 1.47%; in experiment [8], 12.2%; in experiment [9], -13%.

As for `Cc1ccc(N2CCCC(N(C)Cc3cc(C)no3)C2)nn1` (stereo unspecified), the Percent Effect is -0.747% in experiment [1]; 5.33% in experiment [2]; -6.3% in [3]; 43.3% in experiment [4]; 5.55% in the experiment on Trypanosoma cruzi; 23.4% in [5]. Also, the Percent Effect in experiment [6] was 19.9%; in the experiment listed under Homo sapiens, 0.899%; in [7] it was 6.01%; in [8], 11.1%; in [9], -17.3%.

For the molecule `CNS(=O)(=O)c1cccc(CNc2ccc(C(F)(F)F)nn2)c1`, the Percent Effect in experiment [1] is -5.02%; in experiment [2], 8.11%; in [3] it was -4.31%; in experiment [4] it was -0.144%; in the experiment on Trypanosoma cruzi it was -3.87%; in experiment [5], 30.9%. Besides, the Percent Effect is -1.62% in experiment [6]; 19.2% in the experiment filed under Homo sapiens; 4.43% in experiment [7]; 6.17% in experiment [8]; -1.87% in experiment [9].

The values are drawn from ChEMBL document CHEMBL3988442, “University of Dundee, Small-Polar-MMV Screening Library” (2021).
